Experimental findings from ChEMBL document CHEMBL3988442, “University of Dundee, Small-Polar-MMV Screening Library” (2021) are described below.

SMILES strings stand for the structures. In all, about 48,000 compounds went through this assay and about 13,000 (27%) showed an effect of 50% or more. The list shows a part of the results.

This experiment has as its system Wolbachia pipientis. Kind of experiment: Anti-Wolbachia Cell-Based Screen. The class given is functional. Details: scale not given: in the data most compounds retested in dose-response had high values. The settings on record: 5 µM.
Take `Cc1nc(Nc2ccccn2)cc(C2CCCN2Cc2ncc[nH]2)n1` (stereo not drawn): the “Percent Effect” value is reported as 129.4%. With `COc1cc2nc3n(c(=O)c2cc1OC)CCN(C(=O)C(C)(C)C)CC3` the figure was 130.5%; with `Cn1cc(CN2CCc3c(nnn3C)C2COCc2ccccc2)cn1.O=C(O)C(F)(F)F` (stereo not drawn), -8.957%. Consider `CC(C)Nc1nc(-c2ccccc2)nc2c1CCN(C(=O)C1CC1)CC2.O=C(O)C(F)(F)F`, for which the “Percent Effect” value was determined as 99.02%. Under `Cc1cc(C)cc(CN2CCN(C(=O)COCC3CCCO3)CC2=O)c1` (stereo not drawn) stands -14.3%; under `CN1CCC(c2n[nH]c(=O)n2CC2CCCCC2)CC1`, 16.1%. With `CCc1nc(C#N)c(N2CCC(c3nc(-c4ccccc4)no3)CC2)o1` the figure was -18.26%; with `NC(=O)C(NC(=O)c1cc(Br)c[nH]1)c1ccccc1` (stereo not drawn), 0.3716%.

With `Cc1cnn(C2CCCN(C(=O)c3cnc4ccccc4n3)C2)c1` (stereo not drawn), the “Percent Effect” value was -3.195%.

With `O=C(NCc1ccccn1)[C@@]12CCO[C@@H]1CCN(c1ncccn1)C2`, the “Percent Effect” value is listed as 99.07%. Under `CCCC(C#N)NC(=O)COC1CCCCC1` (stereo not drawn) stands -4.378%; under `O=S1(=O)c2cccnc2OC(Cc2ccccc2)CN1CC1CC1` (stereo not drawn), 92.92%; under `CC(C)c1cnc(CN2CCCS2(=O)=O)o1`, 3.272%.

In the case of `Cc1ccc(C(=O)N2CCN(C)C3(CCC(=O)N(C)CC3)C2)c(F)c1` (stereo not drawn), the “Percent Effect” value stood at 104.4%. With `COc1cccc(COCC(=O)NC2CCN(CC(N)=O)CC2)c1` the figure was 5.2%; with `Cc1cnn(CCNCC(=O)NCCOc2ccccc2)c1`, -6.94%. With `CC(C)N(C)Cc1cnc2n1CCN(C(=O)Cc1cccs1)C2C.O=C(O)C(F)(F)F` (stereo not drawn), the “Percent Effect” value is listed as 0.7731%.

On to `CCN(CC1CCOC1)C(=O)c1cc(OC)c2c(c1)OCCO2` (stereo not drawn), for which the “Percent Effect” value is reported as -3.228%. With `O=C(O)C(F)(F)F.O=C(O)C(F)(F)F.c1cnn(CCCO[C@@H]2CN(C3CCOCC3)[C@@H]3CCCO[C@@H]32)c1` the figure was 99.23%; with `O=C(CNC1CCc2ncnn2C1)NCCc1cccs1` (stereo not drawn), 2.681%; with `Cc1cccc(N(CCC(N)=O)CC(=O)NC2CCCC2)c1`, -5.461%. Under `Cc1cnc(NCC(C)(C)N2CCOCC2)nc1` stands -8.824%. With `Cl.O=C(NC[C@@]1(COc2cnccn2)C[C@@H](O)[C@@H](O)C1)C1CCOCC1` the figure was -6.345%; with `COc1cccc(CN(C)Cc2cc(C#N)ccc2F)c1OC`, -16.49%; with `O=C(c1ccno1)N1CCOC[C@H](Oc2ccc(C(F)(F)F)cc2)C1`, -17.29%.

Take `OCCn1ncc2c1CN(CC1CCOc3ccccc3C1)C2` (stereo not drawn): the “Percent Effect” value is 4.778%. Under `CCN(Cc1ccccc1)c1ncnc2c(C)nn(CC)c12` stands 90.55%; under `CCO[C@@H]1CCN(C(=O)N(C)C)[C@@H]1Cc1cnn(C)c1`, 6.075%; under `CCNC(=O)CS(=O)(=O)NC1CCC(C)CC1` (stereo not drawn), 91.13%. With `CCN(C)c1ncnc2c1CCN(Cc1nccs1)CC2.O=C(O)C(F)(F)F.O=C(O)C(F)(F)F` the figure was -6.805%; with `Cc1nn(C)c(C)c1S(=O)(=O)N(CC(N)=O)CC(C)C`, 0.7063%; with `CC(C)C(=O)N1CC[C@@H]2[C@H](CC1)N(Cc1cccnc1)CCS2(=O)=O.O=C(O)C(F)(F)F.O=C(O)C(F)(F)F`, 86.93%. With `COCC(=O)N1CCC(C(=O)Nc2ccc(S(N)(=O)=O)cc2)CC1` the figure was -0.7847%; with `CCc1nc(CCNC(=O)NC2CC(=O)N(C(C)(C)C)C2)cs1` (stereo not drawn), 17.05%. As for `CCc1nc(CNc2cc(C)nc(-c3cccnc3)n2)cs1`, the “Percent Effect” value is given as 88.21%.

`Cc1ncc(CN(C)Cn2nc(-c3ccccc3)oc2=O)s1`: the “Percent Effect” value worked out at 56.71%. With `CS(=O)(=O)NC[C@]12COC[C@H]1CN(CCc1ccccc1)C2.O=C(O)C(F)(F)F` the figure was 1.225%; with `CN(Cc1n[nH]c2c1CCCCC2)C(=O)c1cc(-c2cccn2C)n[nH]1`, 105.6%; with `Cc1ccc([C@@H]2CN(C(=O)c3ccsc3)C[C@H]2NC(=O)C2CC2)cc1`, -0.5207%. Under `CC(C)N1CCCn2nc(C(=O)NCc3ccccc3F)cc2C1` stands -19.91%; under `Cc1nn(-c2ccccc2)cc1C(=O)N1CCCN2CCCC2C1` (stereo not drawn), 6.19%; under `Cc1nc2c(c(N(C)C)n1)CCN(C(=O)CN1CCC(O)CC1)C2`, -29.43%. With `CCN(Cc1cc(F)c(OC)c(Cl)c1)Cc1noc(CC(C)C)n1` the figure was -0.0931%; with `O=C1NCCN1C1CCCN(Cc2coc(-c3ccc(F)cc3)n2)C1` (stereo not drawn), -1.248%.

Turning to `COc1ccc(OC2CCN(C(=O)C3CCCN(C)C3)CC2)cc1` (stereo not drawn), the “Percent Effect” value is recorded as 0.8407%. For `CNC[C@H]1CC[C@H](c2cc(CN(C)S(=O)(=O)N(C)C)n(C)n2)CC1.Cl`, the “Percent Effect” value is on record as 79.31%. Under `CNc1nc(CNC(=O)Nc2ccccc2-c2noc(C)n2)cs1` stands 2.213%; under `N#Cc1cccc(SCCS(N)(=O)=O)c1`, 2.301%. On to `Cc1ccc(C)c(-n2ncc(C(=O)N(C)CCc3ccccn3)c2N)c1`, for which the “Percent Effect” value turned out to be 159.7%. Take `CC(C)C(C)NC(=O)c1ncn2c1CN(C)S(=O)(=O)c1ccccc1-2.O=C(O)C(F)(F)F` (stereo not drawn): the “Percent Effect” value is 211.3%.

In the case of `O=C(Nc1cccc2c1CCCC2)c1cccc(CN2CC[C@H](O)C2)c1`, the “Percent Effect” value worked out at -13.79%. Under `O=C(NCc1ccccn1)[C@@H]1CC[C@@H]2[C@@H](CCN2c2ncc(F)cn2)O1.O=C(O)C(F)(F)F.O=C(O)C(F)(F)F` stands 7.451%. Under `Clc1ccccc1OC1CCN(CC2CCOC2)CC1` (stereo not drawn) stands -1.584%.
